High-throughput results: PubChem BioAssay, National Center for Advancing Translational Sciences (NCATS)
Hits are enriched below; roughly 5.5% of the tested compounds scored in any of these assays.
Six1-Eya2 blk: inhibitors of human Six1/Eya2 interaction. AID 651725. 360,000 compounds, 0.56% hits. Q15475+O00167. AlphaScreen GST-Six1/His-Eya2 binding, biochemical; hits give low values. activity change, % (test concentration not listed); in the data active means activity change below about -65%; inconclusive means mostly about -30% to -63%
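Compounds are tested against tagged Six1 and Eya2 proteins bridged by glutathione donor and nickel acceptor beads; after a one-hour incubation at 37 °C without light, AlphaScreen emission is recorded.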
Gal4-VP16 FLuc: counter-screen for ROR gamma inhibitors: Gal4-VP16 reporter | Drosophila S2 Gal4-VP16 UAS-luciferase, luminescence, 20 h | Potency, µM (titrated, usually from 53.6 µM), actives largely listed as inhibitors | 310,000 compounds, 3.5% hits;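 further: Gal4-VP16 expression switched on by copper sulfate through the metallothionein promoter; nearly all actives have a fitted effect of over 50% in size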
MBNL1-CUG inh: MBNL1-poly(CUG) RNA binding inhibition; TR-FRET MBNL1-His/biotin-(CUG)12 binding, 665/545 ratio; Q9NR56; AID 2675; 280,000 compounds, 0.036% hits; Potency, µM (top dose mostly 57.5 µM), usual class: inhibitors; active means well fitted inhibition curve with a large enough effect in the signal ratio, with a control signal flat, not every such curve was filed as active; inconclusive means small, poorly fitted or top-dose-only effect, or effect the other way, or a change in a side signal; inactive means no such curve, though single readings can be large or run the other way; the % refers to the signal ratio
Target sequence (Q9NR56 whole entry, looked up): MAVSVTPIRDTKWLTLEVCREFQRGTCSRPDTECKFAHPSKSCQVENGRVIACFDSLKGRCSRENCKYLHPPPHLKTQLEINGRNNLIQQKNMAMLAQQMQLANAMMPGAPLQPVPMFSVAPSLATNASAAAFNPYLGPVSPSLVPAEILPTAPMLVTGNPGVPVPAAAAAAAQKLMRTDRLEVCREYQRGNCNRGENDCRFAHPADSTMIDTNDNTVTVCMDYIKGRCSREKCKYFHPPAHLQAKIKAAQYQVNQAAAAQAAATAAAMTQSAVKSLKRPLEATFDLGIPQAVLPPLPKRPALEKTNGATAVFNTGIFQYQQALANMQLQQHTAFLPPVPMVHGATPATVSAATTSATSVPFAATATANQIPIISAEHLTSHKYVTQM
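MBNL1-His + Biotin-(CUG)12, cpd titration 92 nM–58 uM; Tb anti-His Ab 0.055 ng/ul, SA-XL665 5 nM (final); 60 min RT; ratiometric 665/545 nm, Ex 340 nm; normalized to buffer and full-complex controls.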
RORgamma inh: blocks mouse ROR gamma transcriptional activity; 310,000 compounds, 5.4% hits; Potency, µM (series often up to 53.6 µM), actives largely listed as inhibitors; Drosophila S2 Gal4-RORgamma UAS-luciferase reporter, 20 h; further: nearly all actives have a fitted effect of over 60% in size
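Drosophila S2 cells stably expressing Gal4-DBD/mouse RORγ fusion under metallothionein promoter plus UAS-luciferase; compound 1 h, then 700 uM CuSO4 induction for 20 h at ambient temperature; inhibition read as reduced luminescence.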
CBFb-RUNX1 inh: CBF-beta/RUNX1 interaction disruption | Q01196+Q13951 | Potency, µM (titrated, usually from 59.8 µM), most hits filed as inhibitors | 230,000 tested, under 10 active | AlphaScreen CBFb-His/RUNX1-biotin binding, biochemical | AID 1477
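Room-temperature protein-protein interaction test with 30 nM each of His-tagged CBF-beta and biotinylated RUNX1, 15 min with compound, then 90 min with nickel plus streptavidin beads. Signal read in AlphaScreen mode.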
CtBP-E1A blk: blocks the CtBP interaction with E1A; activity change, % (test concentration not listed); AlphaScreen GST-E1A/His-CtBP binding, 1536-well; hits give low values; 340,000 compounds, 0.49% hits; AID 651724; in the data active means activity change below about -65%; inconclusive means mostly about -30% to -63%
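GST-E1A and His-tagged CtBP (125 nM each as 5X stock) were preincubated with pin-transferred compound for 2 h at 37 °C in the dark, then glutathione donor and nickel acceptor beads were added for 1 h before AlphaScreen reading.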
Numbers stand for hits; i = inactive; ? = inconclusive; nt = no result given; [ ] = another dose, or the depositor's remark. Unless noted, the call rests on the fitted dose curve; in most records, active means well fitted curve in the direction sought with a large enough effect; inconclusive means small, poorly fitted or top-dose-only effect, or another doubt; inactive means no such curve, though single readings can be large; an effect the other way counts as inactive or inconclusive.

SMILES	Six1-Eya2 blk	Gal4-VP16 FLuc	MBNL1-CUG inh	RORgamma inh	CBFb-RUNX1 inh	CtBP-E1A blk
COc1ccc(C(=O)NC(=O)COC(=O)c2ccc(C)o2)cc1	i	nt	nt	nt	nt	i
Cc1ccc(CNC(=O)C2CCN(C(=O)Nc3ccc(C)cc3)CC2)cc1	i	i	i	i	nt	i
Cc1cccnc1NCc1ccc(O)c2ncccc12	-90	2.8µM	i	?	i	-91
Cn1c(-c2sccc2OCc2ccc(Cl)cc2Cl)n[nH]c1=S	i	7.1µM	i	2.8µM	i	nt
O=C(Nc1ccccc1)C1=C[C@@H](c2ccc(Br)cc2)C[C@@H](OCCCCO)O1	i	7.1µM	?	?	i	i
CCn1c(CSc2nc3ccccc3s2)nc2ccccc21	i	?	i	10µM	i	i
COc1ccc(NC(=O)CSc2nc3c(c(=O)n(C)c(=O)n3C)n2C)c(OC)c1	i	i	i	i	nt	i
Cc1ccc2c(c1)N(CC(=O)NC1CCCCC1)C(=O)c1cccnc1O2	i	i	i	i	nt	i
CCC(=O)N1CCN(c2ccc(Cl)cc2NC(=S)NC(=O)c2ccco2)CC1	i	nt	nt	nt	nt	i
COc1ccc(OC)c(NC2=NC3(CCCCC3)N=C(N)N2)c1	-84	i	i	i	i	-73
COc1cc(C(=O)Nc2nnc(C3=COCCO3)o2)cc(OC)c1OC	i	2.82µM	i	2.51µM	nt	i
COc1ccc(NC(=O)CSc2nnc(-c3cccnc3)s2)cc1	i	i	i	i	nt	i
Cc1nn(CCC(=O)NNC(=S)Nc2ccccc2)c(C)c1Br	i	?	i	0.316µM	i	i
CCc1nnc(NC(=O)CC23CC4CC(CC(Br)(C4)C2)C3)s1	i	i	i	i	nt	i
Oc1ccc2ccccc2c1-c1sc(Nc2ccccc2)n[n+]1-c1ccc(F)cc1	i	i	i	i	nt	i
Cc1cc(SCC(=O)c2ccccc2)nc(C)n1	i	i	i	i	i	i
Cc1c(Cl)cccc1NC(=S)NN	i	10µM	i	3.55µM	i	nt
C[C@H](NC(=O)c1ccco1)C(=O)Nc1nnc(SCc2ccccc2)s1	i	nt	nt	nt	nt	i
O=C(/C=C/c1cccc(F)c1)c1ccc(N2CCOCC2)cc1	i	22.4µM	i	?	i	i
O=C(NNC1=Nc2cccc3cccc1c23)c1ccc(Br)cc1	i	2µM	i	0.71µM	i	i
COc1ccc(N2CCN(c3nc4ccccc4n3CC(=O)c3ccccc3)CC2)cc1	i	i	i	?	?	i
O=C(NC(=S)N1CCN(c2ccc(F)cc2)CC1)C12CC3CC(CC(C3)C1)C2	i	3.2µM	nt	1.3µM	i	i
O=C(C[n+]1ccccc1)Nc1ccccc1[N+](=O)[O-]	i	i	i	i	nt	i
O=C(CCC(=O)N(CC(=O)NC1CCCC1)c1ccccc1F)Nc1nccs1	i	i	i	13µM	nt	i
CCOc1ccc(C(=O)Nc2cccc(C(=O)O)c2C)cc1Cl	i	1.6µM	i	i	i	i
SMILES	Six1-Eya2 blk	Gal4-VP16 FLuc	MBNL1-CUG inh	RORgamma inh	CBFb-RUNX1 inh	CtBP-E1A blk
COc1cccc(NC(=O)Cn2nnc(C(=O)NCc3ccc4c(c3)OCO4)c2N)c1	i	i	i	i	nt	i
C[C@H]1/C=C\CC(=O)NCc2cccc(c2)CNC(=O)N[C@H]1c1ccccc1	nt	i	nt	i	i	nt
COc1ccc(CCNS(=O)(=O)c2cc3c4c(c2)CCN4C(=O)CC3)cc1	i	nt	nt	nt	nt	i
O=C(Nc1c(-c2ccccc2)nc2ccccn12)c1ccco1	i	i	i	i	i	i
CCCCn1c(SCC(N)=O)nc2c(sc3ccccc32)c1=O	i	i	i	i	i	i
Cc1ccc(O)c(/C=N/NC(=O)c2[nH]ncc2Br)c1	i	1.3µM	nt	1.3µM	?	i
CC(=O)c1ccc(OCC(=O)NC2CCCN(Cc3ccccc3F)C2)cc1 (configuration not stated)	i	i	i	i	nt	nt
Cc1ccc(NC(=S)N2CCCCCC2)cc1	i	?	nt	?	i	i
COc1ccccc1-n1cc(-c2ccc([N+](=O)[O-])cc2)[nH]c1=S	i	i	nt	1.6µM	i	i
